# Assay outcomes from PubChem.
# RPL19A TOR yeast – modulators of TOR pathway RPL19A-GFP in S. cerevisiae; S. cerevisiae RPL19A-GFP strain, flow cytometry, 3 h; hits give low values; percent response vs DMSO, % at 10 µM; hit rate 0.3% among 330,000; AID 2025;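 active = percent response vs DMSO below 50%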;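 note: median channel GFP fluorescence of the barcoded RPL19A-GFP strain; ratio of sample median GFP to plate DMSO average so 100% = DMSO; lower means less RPL19A-GFP as with rapamycin TOR inhibition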
# AGP1-GFP MLPCN – modulators of TOR pathway AGP1-GFP in S. cerevisiae. hit rate 0.02% among 320,000. S. cerevisiae AGP1-GFP multiplex flow cytometry, 3 h; GFP as percent of DMSO wells. GFP response vs DMSO, % at 10 µM;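 active = GFP response relative to DMSO above a set limit, near screen average plus 3 SD, cut at about 150% in these data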;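 note: median GFP channel fluorescence of the gated AGP1 strain per well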
# VLA-4 inh – inhibition in a human VLA-4 binding assay; hit rate 0.2% among 330,000; AID 2557; inhibition, % (about 7 µM as worked out from the volumes in the protocol); P13612; VLA-4 expressing cells, ligand binding flow cytometry; in the data active = inhibition above about 50%
# Target sequence (P13612 whole entry, looked up): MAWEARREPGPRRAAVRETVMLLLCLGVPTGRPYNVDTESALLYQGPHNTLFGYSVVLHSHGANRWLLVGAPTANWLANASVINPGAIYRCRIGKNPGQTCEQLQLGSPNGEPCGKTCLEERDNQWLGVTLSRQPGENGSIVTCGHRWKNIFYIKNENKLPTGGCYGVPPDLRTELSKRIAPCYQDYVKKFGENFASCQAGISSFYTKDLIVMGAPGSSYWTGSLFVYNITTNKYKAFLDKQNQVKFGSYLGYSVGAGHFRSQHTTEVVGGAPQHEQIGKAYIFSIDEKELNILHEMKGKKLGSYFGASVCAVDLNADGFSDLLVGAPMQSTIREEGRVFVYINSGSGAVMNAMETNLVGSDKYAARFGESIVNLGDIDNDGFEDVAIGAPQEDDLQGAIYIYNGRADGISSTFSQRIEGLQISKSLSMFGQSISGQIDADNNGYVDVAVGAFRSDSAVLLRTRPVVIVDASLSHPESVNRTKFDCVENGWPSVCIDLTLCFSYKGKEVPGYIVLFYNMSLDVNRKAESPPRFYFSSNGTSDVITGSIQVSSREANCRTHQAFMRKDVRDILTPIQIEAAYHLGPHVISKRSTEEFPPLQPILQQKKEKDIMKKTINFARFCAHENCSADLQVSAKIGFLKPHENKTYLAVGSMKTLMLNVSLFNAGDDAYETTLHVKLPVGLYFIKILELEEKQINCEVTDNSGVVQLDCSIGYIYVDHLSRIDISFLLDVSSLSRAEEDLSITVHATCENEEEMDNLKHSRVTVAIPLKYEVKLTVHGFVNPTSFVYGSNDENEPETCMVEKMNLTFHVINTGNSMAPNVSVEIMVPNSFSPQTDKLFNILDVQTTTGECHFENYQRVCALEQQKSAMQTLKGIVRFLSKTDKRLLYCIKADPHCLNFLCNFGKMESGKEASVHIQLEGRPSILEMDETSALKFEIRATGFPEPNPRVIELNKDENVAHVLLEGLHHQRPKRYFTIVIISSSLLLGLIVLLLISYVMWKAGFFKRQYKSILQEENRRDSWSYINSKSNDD
# LAP4 TOR yeast – yeast TOR pathway LAP4-GFP modulation; AID 2023; GFP response vs DMSO, % at 10 µM; hit rate 0.34% among 320,000; S. cerevisiae LAP4-GFP multiplex, flow cytometry GFP, 3 h; median GFP as percent of DMSO wells;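 active = GFP response vs DMSO above a set limit, about the screen mean plus 3 SD, cut at about 150% in these data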
# CIT2 TOR yeast – modulators of TOR pathway CIT2-GFP in S. cerevisiae. S. cerevisiae CIT2-GFP strain, flow cytometry, 3 h; 100 means same as DMSO wells. GFP response vs DMSO, % at 10 µM. hit rate 0.065% among 320,000;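 active = GFP response relative to DMSO above a set limit, near the screen mean plus 3 SD, cut at about 150% in these data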;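 note: ratio of well median GFP fluorescence to mean of DMSO wells on the plate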
# MEP2-GFP yeast – yeast TOR pathway MEP2-GFP modulation; S. cerevisiae MEP2-GFP strain, flow cytometry GFP, 3 h; 100% = DMSO control level; hit rate 0.51% among 330,000; GFP response vs DMSO, % at 10 µM; AID 2016;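 active = GFP response versus DMSO above a set limit, roughly screen mean plus 3 SD, cut at about 180% in these data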;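 note: median GFP fluorescence of the barcode-gated MEP2-GFP cells per well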
# LAP4-GFP pick2 – yeast LAP4-GFP modulation, second cherry pick; shares compounds with LAP4 TOR yeast; S. cerevisiae LAP4-GFP strain, flow cytometry GFP, 3 h; GFP response vs DMSO, % at 10 µM; hit rate 20% among 590;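 active = GFP signal as percent of the solvent control above about 150%, meaning raised reporter expression, limit read from the data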;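 note: ratio of well median GFP fluorescence to plate DMSO mean so 100% = DMSO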
# MEP2 cherry2 – second confirmation of modulators of TOR reporter MEP2-GFP in yeast; S. cerevisiae MEP2-GFP strain, flow cytometry GFP, 3 h; hit rate 10% among 590; GFP response vs DMSO, % at 10 µM; AID 2622; shares compounds with LAP4 TOR yeast;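 active = GFP signal above 150% of the solvent control wells, that is a rise of more than half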;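 note: median channel GFP fluorescence of all gated yeast cells per well; ratio of median GFP to plate DMSO average so 100% = DMSO level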
# RPL19A-GFP pick2 – reconfirmed modulator of RPL19A-GFP TOR reporter in yeast; AID 2623; shares compounds with LAP4 TOR yeast; hit rate 3% among 590; GFP response vs DMSO, % at 10 µM; S. cerevisiae RPL19A-GFP strain, flow cytometry GFP, 3 h; hits give low values; 100% means same as DMSO wells;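 active = under 65% GFP response relative to DMSO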;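 note: median GFP channel fluorescence per well over the all cells gate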
# CIT2-GFP pick2 – yeast CIT2-GFP TOR reporter modulation, second cherry pick | shares compounds with LAP4 TOR yeast | hit rate 8% among 590 | S. cerevisiae CIT2-GFP strain, flow cytometry GFP, 3 h; DMSO control wells read 100% | GFP response vs DMSO, % at 10 µM | AID 2624;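 active = GFP response vs DMSO above about 150%, limit read from the data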;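 note: median green fluorescence per well over all gated yeast cells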
# AGP1 GFP CP2 – second confirmation of modulators of TOR reporter AGP1-GFP in yeast | shares compounds with LAP4 TOR yeast | S. cerevisiae AGP1-GFP strain, flow cytometry GFP, 3 h | percent response vs DMSO, % at 10 µM | 590 tested, under 10 active | AID 2643;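 active = over 150 percent of DMSO response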;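 note: median GFP channel fluorescence over all cells without mother daughter split; sample median GFP divided by mean DMSO control so 100% equals DMSO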
# Yeast autofluor – yeast s288c autofluorescence artifact, counter-screen; shares compounds with LAP4 TOR yeast; S. cerevisiae s288c, 520 nm autofluorescence, flow cytometry, 3 h; hits give high values; zero means same as solvent-only cells; AID 2757; fluorescence change (kMESF span) at 33 µM; 610 tested, under 10 active;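 active = fluorescence span over the dose series, or activity score, above about 33, limit read from the data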
# s288c autofl DR – counter-screen for autofluorescence of TOR hits in yeast s288c; fluorescence change (span) at 33 µM; shares compounds with LAP4 TOR yeast; S. cerevisiae s288c parental, compound autofluorescence, flow cytometry, 3 h; 110 tested, under 10 active;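 active = fluorescence change span, or the activity score built from it, above 25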
# TORC1 bypass – wildtype yeast growth loss with TORC1 bypass cells unaffected | S. cerevisiae BY4741 spot growth rating, 48-72 h; hits give low values | shares compounds with LAP4 TOR yeast | AID 504456 | growth rating (0-3) at 30 µM | 120 tested, under 10 active;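 active = growth rating at most 1 for wild type yeast while the TORC1 bypass strain still grows fully, rated 3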
# * = called active by the depositor; · = no result given; [ ] = another dose, or the depositor's remark. Rows were chosen to be rich in hits. Some 1.1% of all compounds tested hit in one or more screens of this group.
SMILES,RPL19A TOR yeast,AGP1-GFP MLPCN,VLA-4 inh,LAP4 TOR yeast,CIT2 TOR yeast,MEP2-GFP yeast,LAP4-GFP pick2,MEP2 cherry2,RPL19A-GFP pick2,CIT2-GFP pick2,AGP1 GFP CP2,others
COc1cc(NC(=O)c2ccccc2[N+](=O)[O-])ccc1NC(=O)c1cc2ccccc2o1,106.4,105.7,5.5,108.3,107.1,118.4,·,·,·,·,·,Yeast autofluor=0.1
O=C1NC(=Nc2ccccc2Cl)S/C1=C\c1cccc([N+](=O)[O-])c1,89.2,71.3,-9.1,151.6*,78.6,82.2,142.3,98.2,92.5,121.0,82.7,
CC(C(=O)O)c1ccc(C(=O)c2ccccc2)s1 (centres undefined),97.1,99.0,3.7,107.3,93.9,95.5,·,·,·,·,·,
CCC(=O)Nc1ccc(NC(=O)c2cc3ccccc3o2)cc1,103.6,109.9,21.0,106.5,104.6,102.7,·,·,·,·,·,Yeast autofluor=0.2
COc1ccc(-c2nc(-c3cccs3)c(-c3cccs3)[nH]2)cc1O,67.5,51.0,-9.8,164.4*,104.4,101.3,106.2,101.3,98.0,97.3,96.9,
O=C1Nc2ccc(Br)cc2/C1=C/C(=O)c1ccc2c(c1)OCO2,94.1,98.9,1.3,131.2,92.1,85.6,·,·,·,·,·,Yeast autofluor=-0.4
O=C(/C=C/c1cccc(Cl)c1)c1nc2ccccc2[nH]1,79.0,75.7,1.3,228.5*,68.5,84.1,235.5*,148.5,77.5,141.8,82.7,Yeast autofluor=2.7
O=C(c1ccccc1)c1ccccc1N1C(=O)C=CC1=O,81.3,85.3,25.0,327.2*,69.7,86.6,·,·,·,·,·,Yeast autofluor=1.12
CCc1nc2ccccc2c(=O)n1NC(=O)c1c(O)c2ccccc2n(CC)c1=O,53.5,39.5,2.7,86.8,102.6,123.9,125.2,223.6*,42.2*,168.3*,43.8,Yeast autofluor=1.4
COc1cccc(NC(=O)CC(=O)c2ccccc2)c1,97.3,91.4,-4.4,98.4,95.6,99.9,105.8,103.2,100.0,92.7,93.8,
O=[N+]([O-])c1cc(CN2CCN(c3ccccc3)CC2)c(O)c2ncccc12,77.5,75.3,2.7,152.9*,·,99.0,·,·,·,·,·,Yeast autofluor=1.11
CCOC(=O)c1c(C)[nH]c(C)c1S(=O)(=O)N(C)CC(=O)NCc1cccc(Br)c1,59.9,27.1,8.2,113.9,87.8,877.1*,98.1,101.5,101.1,102.9,101.5,
CC1=NN(c2ccccc2)C(=O)/C1=C\c1c(C)[nH]n(-c2ccccc2)c1=O,96.1,97.5,-4.9,91.8,97.7,99.4,103.2,103.1,99.5,102.9,99.3,
COc1cccc(-c2cc(Nc3cc(C)[nH]n3)nc(NCc3ccccc3)n2)c1,·,·,·,·,·,·,·,·,·,·,·,TORC1 bypass=3
O=C(CC(=O)c1ccccc1)Nc1ccccc1,89.3,89.4,9.3,91.6,82.1,94.6,105.8,101.5,101.3,100.7,98.4,
O=C(C#Cc1cccc([N+](=O)[O-])c1)c1ccccc1,88.3,92.7,8.7,171.3*,82.2,103.3,·,·,·,·,·,Yeast autofluor=0.71
Oc1ccc(CNc2ccccc2)c2cccnc12,94.5,98.8,9.9,78.2,102.0,105.3,103.2,124.0,105.3,121.0,102.7,Yeast autofluor=0.4
O=C(CN1C(=O)NC2(CCCC2)C1=O)Nc1cc(S(=O)(=O)N2CCCCC2)ccc1Cl,110.6,106.2,13.6,107.7,101.9,103.1,·,·,·,·,·,
Cc1ccccc1NC(=O)CC(=O)c1ccccc1,99.5,94.0,-0.9,92.0,100.9,107.9,104.8,111.5,101.9,99.5,99.8,
Cc1ccc2c(c1)N(CCCC(=O)Nc1cccc(C(F)(F)F)c1)C(=O)CO2,60.2,14.8,0.6,86.4,97.7,111.2,102.2,110.0,98.7,100.1,97.8,
Cn1cnc(S(=O)(=O)NCc2ccc(Br)cc2)c1,100.3,100.0,15.9,99.3,110.9,97.9,·,·,·,·,·,
Cc1ccc(C(=O)O)cc1N=Cc1cc(Br)cc(Br)c1O,80.2,78.6,-6.9,179.7*,61.6,89.6,166.3*,165.9*,71.1,139.1,105.5,Yeast autofluor=0.7
O=C(CC(=O)c1ccccc1)Nc1ccccc1C(F)(F)F,98.5,94.6,10.6,87.2,93.7,105.3,101.0,101.5,101.5,97.2,97.4,
Cn1ncc(S(=O)(=O)Cc2ccccc2)c(Cl)c1=O,99.8,101.3,30.0,160.7*,92.8,94.0,·,·,·,·,·,Yeast autofluor=0.2;s288c autofl DR=0.84;TORC1 bypass=3
Cc1ccc(S(=O)(=O)N2CCN(C(=O)COC(=O)C3CCC3)CC2)cc1,95.8,106.9,36.4,98.3,101.4,94.7,·,·,·,·,·,
O=C(CSc1ccc2nnc(CCNC(=O)c3ccc(F)cc3)n2n1)NCC1CCCO1 (centres undefined),97.3,98.8,8.3,88.2,96.4,89.2,·,·,·,·,·,
COc1ccccc1-c1cc(Nc2cc(C)[nH]n2)nc(NCc2ccccc2)n1,·,·,·,·,·,·,·,·,·,·,·,TORC1 bypass=3
COc1ccc(NC(=O)CSc2ccc3c(c2)OCCO3)cc1S(N)(=O)=O,88.2,103.0,1.2,133.3,89.5,95.1,·,·,·,·,·,
CN(C)C1(CN=Cc2cc(Cl)cc([N+](=O)[O-])c2O)CCCCC1,96.4,89.8,-6.3,109.5,108.4,104.0,·,·,·,·,·,
COc1ccccc1OCCC(=O)OCC(=O)NCc1ccc(F)cc1,99.7,98.7,18.4,97.1,104.3,101.1,·,·,·,·,·,
